{"source": "PubChem BioAssay (NCATS)", "note": "Records with an inconclusive call do not appear. Active and inactive are the calls of the source. The call rests on the fitted dose curve; in most records, active means well fitted cell-killing curve with a large enough effect; inconclusive means small, poorly fitted or top-dose-only effect, or effect the other way; inactive means no such curve, though single readings can be large or run the other way. Potency means the concentration at half of the fitted maximal effect.", "data": [{"experiment": "Quantitative High-Throughput drug screen in 47 multiple myeloma cell lines against the NCATS MIPE library collection: UTMC2_PLB cell viability assay (AID 1919868); further: nearly all actives have a fitted effect of over 55% in size", "settings": "CellTiter-Glo ATP luminescence, 48 h; viability (% of DMSO control): at 45.8 µM (top of the series)", "description": "PI: Beverly A. Mock Ph.D.\nLaboratory of Cancer Biology and Genetics,\nCenter for Cancer Research, National Cancer Institute,\nNational Institute of Health, Bethesda, Maryland\nDrug resistance and disease progression are common in multiple myeloma (MM) patients, underscoring the need for new therapeutic combinations. […] We hypothesized that effective combinations would reduce MYC expression and enhance p16 activity. […] These preclinical data identify potentially useful drug combinations for evaluation in drug-resistant MM and reveal potential mechanisms of combined drug sensitivity.\nDescribed herein is the primary MIPE qHTS used to cherrypick compounds. Validated compounds were then further tested for potential synergistic activiy.\n[1] Peat TJ, Gaikwad SM, Dubois W, Gyabaah-Kessie N, Zhang S, Gorjifard S, Phyo Z, Andres M, Hughitt VK, Simpson RM, Miller MA, Girvin AT, Taylor A, Williams D, D'Antonio N, Zhang Y, Rajagopalan A, Flietner E, Wilson K, Zhang X, Shinn P, Klumpp-Thomas C, McKnight C, Itkin Z, Chen L, Kazandijian D, Zhang J, Michalowski AM, Simmons JK, Keats J, Thomas CJ, Mock BA. Drug combinations identified by high-throughput screening promote cell cycle transition and upregulate Smad pathways in myeloma. Cancer Lett. 2023 Aug 1;568:216284. doi: 10.1016/j.canlet.2023.216284. Epub 2023 Jun 24. PMID: 37356470; PMCID: PMC10408729.\nSEQUENCE No. (e.g., 1, 2, 3, etc.); […] (e.g., Cells, Incubation, Reagent, etc.); VALUE and DESCRIPTION.\n1; Cells; 5 uL; white, solid bottom 1536-well Greiner assay plate.\n2; Compounds; 23 nL; Kalypsis pin tool (Wako USA) equipped with a 1536-well pin head to transfer to the assay plates.\n3; Incubation; 48 hours; 37C incubation.\n4; Reagent;5uL; CellTiter Glo (Promega).\n5; Detector; 425V; Luminescence; Viewlux PerkinElmer.\nNOTES (numbers refer to Sequence numbers above)\n1. The cell-based screening methods employed in this study were like those previously published. Briefly, the corresponding myeloma cell lines were screened in 1,536-well plates with 500 cells, 5-uL per well for inhibition of cell viability (assessed by measuring ATP levels with CellTiterGlo).\n2. NCATS MIPE 4.0 library of approved and investigational drugs were added using the Kalypsis pin tool. Wells treated with DMSO only for 100% viability and media only for 0% viability were used as controls.\n3. The assay plates were covered and incubated for 48 hours in a 37C, 5% CO2 incubator with controlled humidity.\n4. After 48 hours, CellTilter-GloTM luminescent substrate mix (Promega) reagent was added to the assay plate and plates we incubated for 5 min at room temperature.\n5. Signal was measured as median relative luminescence units on a ViewLux (PerkinElmer) multiplate reader.\n[1] Heske CM, Davis MI, Baumgart JT, Wilson K, Gormally MV, Chen L, Zhang X, Ceribelli M, Duveau DY, Guha R, Ferrer M, Arnaldez FI, Ji J, Tran HL, Zhang Y, Mendoza A, Helman LJ, Thomas CJ. Matrix Screen Identifies Synergistic Combination of PARP Inhibitors and Nicotinamide Phosphoribosyltransferase (NAMPT) Inhibitors in Ewing Sarcoma. Clin Cancer Res. 2017 Dec 1;23(23):7301-7311. doi: 10.1158/1078-0432.CCR-17-1121. Epub 2017 Sep 12. PMID: 28899971; PMCID: PMC6636827.", "values": [{"smiles": "O=C1CC[C@@]2(O)[C@H]3Cc4ccc(O)c5c4[C@@]2(CCN3CC2CC2)[C@H]1O5", "Potency": "inactive"}, {"smiles": "C=C(C)[C@H]1Cc2c(ccc3c2O[C@@H]2COc4cc(OC)c(OC)cc4[C@@H]2C3=O)O1", "Potency": "332 nM (active)"}, {"smiles": "COc1ccc(C(CN(C)C)C2(O)CCCCC2)cc1", "note": "(stereo not given)", "Potency": "inactive"}, {"smiles": "COc1ccc(C(=O)c2c(C)n(CCN3CCOCC3)c3ccccc23)cc1", "Potency": "inactive"}, {"smiles": "COc1ccc2c(c1OC)CN1CCc3cc4c(cc3C1C2)OCO4", "note": "(stereo not given)", "Potency": "2090 nM (active)"}, {"smiles": "N[C@@H](Cc1ccc(N(CCCl)CCCl)cc1)C(=O)O", "Potency": "935 nM (active)"}, {"smiles": "COC[C@H]1OC(=O)c2coc3c2[C@@]1(C)C1=C(C3=O)C2CCC(=O)[C@@]2(C)C[C@H]1OC(C)=O", "note": "(stereo not given in full)", "Potency": "264 nM (active)"}, {"smiles": "C[C@@H]1[C@@H](CC(C[C@H]2O[C@@H]3O[C@]4(C)CC[C@@H]5[C@H](C)CC[C@@H]([C@H]2C)[C@@]35OO4)C[S+](=O)([O-])c2ccc(COC(=O)N(C)C)cc2)O[C@@H]2O[C@]3(C)CC[C@H]4[C@H](C)CC[C@@H]1[C@@]24OO3", "note": "(stereo not given in full)", "Potency": "187 nM (active)"}, {"smiles": "CN1CCN(C(=O)O[C@H]2c3nccnc3C(=O)N2c2ccc(Cl)cn2)CC1", "viability (% of DMSO control)": "181% (active)"}, {"smiles": "C[C@@H]1O[C@@H](O[C@H]2C[C@@H](O)[C@]3(CO)[C@H]4[C@H](O)C[C@]5(C)[C@@H](C6=CC(=O)OC6)CC[C@]5(O)[C@@H]4CC[C@]3(O)C2)[C@H](O)[C@H](O)[C@H]1O", "Potency": "11.8 nM (active)"}, {"smiles": "CC(O)(CS(=O)(=O)c1ccc(F)cc1)C(=O)Nc1ccc(C#N)c(C(F)(F)F)c1", "note": "(stereo not given)", "Potency": "4180 nM (active)"}, {"smiles": "COC1(CS(=O)c2ccccc2)CCN(CCc2c[nH]c3ccc(F)cc23)CC1", "note": "(stereo not given)", "Potency": "inactive"}, {"smiles": "C[C@@H]1[C@@H](C(=O)C[C@H]2O[C@@H]3O[C@]4(C)CC[C@@H]5[C@H](C)CC[C@@H]([C@H]2C)[C@@]35OO4)O[C@@H]2O[C@]3(C)CC[C@H]4[C@H](C)CC[C@@H]1[C@@]24OO3", "Potency": "166 nM (active)"}, {"smiles": "CN(C)CCN(C)CCc1ccc(Cl)c(Cl)c1", "Potency": "inactive"}, {"smiles": "Cc1sc2c(c1C)C(c1ccc(Cl)cc1)=N[C@@H](CC(=O)OC(C)(C)C)c1nnc(C)n1-2", "Potency": "662 nM (active)"}]}]}
